In all, about 5,500 compounds went through this assay and about 2,000 (36%) were called active. Roughly 18% stayed inconclusive and do not appear here. The list shows a part of the results. Values without a mark were called inactive. No stated cut-off is given here; in the data, active means normalized growth mostly below about 0.91 (no sharp cut-off); inconclusive means no clear call, values can overlap the other calls; inactive means mostly above about 0.92.
Test: chemical genetic growth profiling, strain panel (AID 1159580);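 further: tested at 20 µM; growth read once vehicle control cultures reached saturation at 30 °C; 1 = growth at the plate median or of vehicle wells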
Settings: S. cerevisiae deletion strains, growth OD
[1] = locus YBR021W, strain FUR4, stronger effect = lower value
[2] = locus YBR229C, strain ROT2, stronger effect = lower value
[3] = locus YCL029C, strain bik1, stronger effect = lower value
[4] = locus YDL035C, strain GPR1, stronger effect = lower value
[5] = locus YDL074C, strain BRE1, stronger effect = lower value
[6] = locus YDL101C, strain DUN1, stronger effect = lower value
[7] = locus YDL185W, strain tfp1, stronger effect = lower value
[8] = locus YDL192W, strain arf1, stronger effect = lower value
[9] = locus YDR101C, strain arx1, stronger effect = lower value
[10] = locus YDR150W, strain NUM1, stronger effect = lower value
[11] = locus YDR162C, strain NBP2, stronger effect = lower value
[12] = locus YDR318W, strain mcm21, stronger effect = lower value
[13] = locus YDR388W, stronger effect = lower value
[14] = locus YDR502C, strain sam2, stronger effect = lower value
[15] = locus YEL061C, strain CIN8, stronger effect = lower value
[16] = locus YER110C, stronger effect = lower value
[17] = locus YER155C, strain BEM2, stronger effect = lower value
[18] = locus YER167W, strain BCK2, stronger effect = lower value
[19] = locus YGL078C, strain dbp3, stronger effect = lower value
[20] = locus YGL086W, strain mad1, stronger effect = lower value
[21] = locus YGL248W, strain PDE1, stronger effect = lower value
[22] = locus YGR135W, strain pre9, stronger effect = lower value
[23] = locus YGR229C, strain SMI1, stronger effect = lower value
[24] = locus YGR252W, strain gcn5, stronger effect = lower value
[25] = locus YHR030C, strain SLT2, stronger effect = lower value
[26] = locus YHR079C, strain IRE1 (second series), stronger effect = lower value
[27] = locus YHR094C, strain hxt1, stronger effect = lower value
[28] = locus YHR129C, strain ARP1, stronger effect = lower value
[29] = locus YHR200W, strain rpn10, stronger effect = lower value
[30] = locus YIL066C, strain RNR3, stronger effect = lower value
[31] = locus YIL073C, strain SPO22, stronger effect = lower value
[32] = locus YIL125W, strain kgd1, stronger effect = lower value
[33] = locus YIR030C, strain dcg1, stronger effect = lower value
[34] = locus YJL095W, strain BCK1, stronger effect = lower value
[35] = locus YJL134W, strain LCB3, stronger effect = lower value
[36] = locus YJL168C, strain set2, stronger effect = lower value
[37] = locus YJL187C, strain SWE1 (second series), stronger effect = lower value
[38] = locus YJR043C, strain POL32, stronger effect = lower value
[39] = locus YKL009W, strain mrt4, stronger effect = lower value
[40] = locus YKL068W, stronger effect = lower value
[41] = locus YKL085W, strain MDH1 (second series), stronger effect = lower value
[42] = locus YKL085W, strain MDH1, stronger effect = lower value
[43] = locus YKR001C, strain vps1, stronger effect = lower value
[44] = locus YLR039C, strain RIC1, stronger effect = lower value
[45] = locus YLR058C, strain SHM2, stronger effect = lower value
[46] = locus YLR102C, strain apc9, stronger effect = lower value
[47] = locus YLR268W, strain sec22, stronger effect = lower value
[48] = locus YLR371W, strain rom2, stronger effect = lower value
[49] = locus YLR418C, strain cdc73, stronger effect = lower value
[50] = locus YML016C, strain PPZ1, stronger effect = lower value
[51] = locus YML032C, strain rad52, stronger effect = lower value
[52] = locus YML124C, strain tub3, stronger effect = lower value
[53] = locus YMR078C, strain ctf18, stronger effect = lower value
[54] = locus YMR223W, strain ubp8, stronger effect = lower value
[55] = locus YMR307W, strain GAS1, stronger effect = lower value
[56] = locus YNL067W, strain RPL9B, stronger effect = lower value
[57] = locus YNL153C, strain GIM3, stronger effect = lower value
[58] = locus YNL233W, strain BNI4, stronger effect = lower value
[59] = locus YNL250W, strain rad50, stronger effect = lower value
[60] = locus YNL271C, strain bni1, stronger effect = lower value
[61] = locus YNL298W, strain CLA4, stronger effect = lower value
[62] = locus YNL307C, strain MCK1, stronger effect = lower value
[63] = locus YNR052C, strain pop2, stronger effect = lower value
[64] = locus YOL006C, strain TOP1, stronger effect = lower value
[65] = locus YOL147C, strain pex11, stronger effect = lower value
[66] = locus YOR061W, strain CKA2, stronger effect = lower value
[67] = locus YOR069W, strain VPS5, stronger effect = lower value
[68] = locus YOR136W, strain idh2, stronger effect = lower value
[69] = locus YOR144C, strain elg1, stronger effect = lower value
[70] = locus YOR184W, strain ser1, stronger effect = lower value
[71] = locus YOR316C, strain cot1, stronger effect = lower value
[72] = locus YPR119W, strain clb2, stronger effect = lower value
[73] = locus YPR141C, strain kar3, stronger effect = lower value
[74] = locus YPR163C, strain tif3, stronger effect = lower value
[75] = locus YPR167C, strain met16, stronger effect = lower value
[76] = strain wtn01, stronger effect = lower value

COc1ccc(-c2c(O)c3cc4c(c(CC=C(C)C)c3oc2=O)OC(C)(C)CC4)cc1
normalized growth [1]: 1.01 | normalized growth [2]: 0.996 | normalized growth [3]: 1.02 | normalized growth [4]: 1.01 | normalized growth [5]: 1.03 | normalized growth [6]: 1.01 | normalized growth [7]: 1.03 | normalized growth [8]: 1.03 | normalized growth [9]: 1.01 | normalized growth [10]: 1.01 | normalized growth [11]: 0.993 | normalized growth [12]: 1.01 | normalized growth [13]: 1.02 | normalized growth [14]: 1.02 | normalized growth [15]: 1.01 | normalized growth [16]: 1.03 | normalized growth [17]: 1.01 | normalized growth [18]: 1.01 | normalized growth [19]: 1.01 | normalized growth [20]: 1.03 | normalized growth [21]: 1 | normalized growth (locus YGR078C, strain PAC10, stronger effect = lower value): 1.01 | normalized growth [22]: 1.03 | normalized growth [23]: 1.02 | normalized growth [24]: 1.02 | normalized growth [25]: 1.01 | normalized growth [26]: 1.01 | normalized growth [27]: 1.02 | normalized growth [28]: 1.01 | normalized growth [29]: 1 | normalized growth [30]: 1.01 | normalized growth [31]: 1.06 | normalized growth [32]: 1.02 | normalized growth [33]: 1.01 | normalized growth [34]: 1.01 | normalized growth [35]: 1.01 | normalized growth [36]: 1.02 | normalized growth [37]: 1.01 | normalized growth [38]: 1.01 | normalized growth [39]: 1.11 | normalized growth [40]: 1.01 | normalized growth [41]: 1.01 | normalized growth [42]: 1.01 | normalized growth (locus YKL190W, strain CNB1, stronger effect = lower value): 1 | normalized growth [43]: 1.02 | normalized growth [44]: 1.02 | normalized growth [45]: 1.01 | normalized growth [46]: 1.01 | normalized growth (locus YLR262C, strain YPT6, stronger effect = lower value): 1.07 | normalized growth [47]: 1.02 | normalized growth (locus YLR330W, strain CHS5, stronger effect = lower value): 1.02 | normalized growth (locus YLR342W, strain FKS1 (second series), stronger effect = lower value): 1.02 | normalized growth [48]: 1.02 | normalized growth [49]: 1.01 | normalized growth [50]: 1.01 | normalized growth [51]: 1.02 | normalized growth [52]: 1.01 | normalized growth [53]: 1.02 | normalized growth [54]: 1.01 | normalized growth (locus YMR263W, strain SAP30, stronger effect = lower value): 1.01 | normalized growth [55]: 1.08 | normalized growth [56]: 1.01 | normalized growth (locus YNL128W, strain TEP1, stronger effect = lower value): 1 | normalized growth [57]: 1 | normalized growth [58]: 1 | normalized growth [59]: 1.02 | normalized growth [60]: 1.01 | normalized growth [61]: 1.01 | normalized growth [62]: 1.02 | normalized growth [63]: 1.02 | normalized growth [64]: 1.17 | normalized growth (locus YOL012C, strain htz1): 1.44 | normalized growth [65]: 1 | normalized growth [66]: 1 | normalized growth [67]: 1.01 | normalized growth [68]: 1.02 | normalized growth [69]: 0.999 | normalized growth [70]: 0.993 | normalized growth [71]: 1.02 | normalized growth (locus YPL241C, strain CIN2, stronger effect = lower value): 1.01 | normalized growth [72]: 1.02 | normalized growth [73]: 1.02 | normalized growth [74]: 1.01 | normalized growth [75]: 1.01 | normalized growth [76]: 1.01

COc1c(CC=C(C)C)c2c(c3oc(=O)c(-c4ccc(O)cc4)c(O)c13)C=CC(C)(C)O2
normalized growth [1]: 0.918 | normalized growth [2]: 1.01 | normalized growth [3]: 0.841 (active) | normalized growth [4]: 0.918 | normalized growth [5]: 0.687 (active) | normalized growth [6]: 0.964 | normalized growth [7]: 1.03 | normalized growth [8]: 0.875 (active) | normalized growth [9]: 0.92 | normalized growth [10]: 1.03 | normalized growth [11]: 0.875 | normalized growth [12]: 0.896 (active) | normalized growth [13]: 0.975 | normalized growth [14]: 0.94 | normalized growth [15]: 0.968 | normalized growth [16]: 0.986 | normalized growth [17]: 0.752 (active) | normalized growth [18]: 0.951 | normalized growth [19]: 1 | normalized growth [20]: 0.937 | normalized growth [21]: 0.921 | normalized growth [22]: 0.989 | normalized growth [23]: 0.722 (active) | normalized growth [24]: 1.02 | normalized growth [25]: 0.974 | normalized growth [26]: 0.979 | normalized growth [27]: 0.976 | normalized growth [28]: 0.899 (active) | normalized growth [29]: 0.908 (active) | normalized growth [30]: 0.903 | normalized growth [31]: 0.952 | normalized growth [32]: 0.957 | normalized growth [33]: 0.953 | normalized growth [34]: 0.74 (active) | normalized growth [35]: 1.01 | normalized growth [36]: 0.961 | normalized growth [37]: 0.945 | normalized growth [38]: 0.947 | normalized growth [39]: 0.985 | normalized growth [40]: 1.01 | normalized growth [41]: 0.958 | normalized growth [42]: 0.958 | normalized growth [43]: 0.869 (active) | normalized growth [44]: 0.889 | normalized growth [45]: 0.912 | normalized growth [46]: 0.978 | normalized growth [47]: 0.853 (active) | normalized growth [48]: 0.769 (active) | normalized growth [49]: 0.649 (active) | normalized growth [50]: 0.992 | normalized growth [51]: 0.896 (active) | normalized growth [52]: 0.983 | normalized growth [53]: 0.98 | normalized growth [54]: 0.925 | normalized growth [55]: 0.773 | normalized growth [56]: 0.97 | normalized growth [57]: 0.922 | normalized growth [58]: 0.881 | normalized growth [59]: 1.04 | normalized growth [60]: 0.998 | normalized growth [61]: 0.989 | normalized growth [62]: 0.677 (active) | normalized growth (locus YNL322C, strain KRE1, stronger effect = lower value): 0.972 | normalized growth [63]: 0.917 | normalized growth [64]: 0.779 | normalized growth (locus YOL012C, strain htz1): 0.812 | normalized growth [65]: 0.902 (active) | normalized growth [66]: 0.982 | normalized growth [67]: 0.997 | normalized growth [68]: 0.934 | normalized growth [69]: 0.968 | normalized growth [70]: 0.476 (active) | normalized growth [71]: 0.976 | normalized growth [72]: 0.977 | normalized growth [73]: 1 | normalized growth [74]: 0.84 (active) | normalized growth [75]: 0.938 | normalized growth [76]: 0.905
